FLuc modulator = counter-screen for miR-21 project: firefly luciferase inhibitors or activators. Potency, µM (top dose mostly 57.5 µM), actives largely listed as inhibitors. AID 588342. P08659. 360,000 tested, 6.9% active. purified FLuc, Km substrates, luminescence inhibition; further: nearly all actives have a fitted effect of over 55% in size
Target sequence (P08659 whole entry, looked up): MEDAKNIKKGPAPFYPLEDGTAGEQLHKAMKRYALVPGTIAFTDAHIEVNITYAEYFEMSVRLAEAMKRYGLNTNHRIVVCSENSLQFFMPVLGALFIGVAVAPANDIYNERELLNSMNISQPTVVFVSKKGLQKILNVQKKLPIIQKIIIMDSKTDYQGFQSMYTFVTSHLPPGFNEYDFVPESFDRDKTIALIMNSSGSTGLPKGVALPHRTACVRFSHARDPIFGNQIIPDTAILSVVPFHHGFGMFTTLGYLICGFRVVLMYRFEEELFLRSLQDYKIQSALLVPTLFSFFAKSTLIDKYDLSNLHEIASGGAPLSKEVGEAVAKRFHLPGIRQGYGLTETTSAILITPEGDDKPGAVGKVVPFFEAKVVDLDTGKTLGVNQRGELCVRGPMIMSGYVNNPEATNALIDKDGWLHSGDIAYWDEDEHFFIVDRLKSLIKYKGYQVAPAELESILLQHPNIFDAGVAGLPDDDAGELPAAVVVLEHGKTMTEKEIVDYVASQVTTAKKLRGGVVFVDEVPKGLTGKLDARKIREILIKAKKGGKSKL
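Biochemical qHTS of compounds, final roughly 60 µM downward over six points, against 10 nM purified firefly luciferase using Km concentrations of substrates (10 uM D-luciferin, 10 uM ATP) in Tris acetate pH 7.5 buffer; luminescence output.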
Rab9 promoter act = Rab9 promoter activation | Huh7 Rab9 promoter-luciferase reporter, luminescence, 24 h | Potency, µM (doses to about 9.22 µM), usual class: activators | 320,000 tested, 2.8% active | AID 485297; further: nearly all actives have a fitted effect of over 60% in size
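Steps: seed 1500 Huh7 Rab9-luc cells per well, rest 2 h at 37 °C; add compound in DMSO; incubate 24 h; add luciferase reagent, 10 min ambient; read luminescence.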
NPC1 promoter act = activators of NPC1 promoter; Huh7 NPC1 promoter luciferase reporter, 24 h; Potency, µM (highest dose often 9.22 µM), hits mostly activators; 320,000 tested, 2.4% active; AID 485313; further: nearly all actives have a fitted effect of over 60% in size
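Stably transfected Huh7 (NPC1 promoter→luciferase), 1500 cells/well in Opti-MEM + 10% FBS, 2 h settle, then compound 24 h at 37 °C. Luminescence after 10 min with Amplite reagent.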
ELG1 DNA repair = inhibitors of ELG1-dependent DNA repair in HEK293T cells; AID 504467; 330,000 tested, 2.3% active; Potency, µM (top dose mostly 46.1 µM), hits mostly inhibitors; HEK293T ELG1-luciferase reporter, luminescence, 16 h; DNA damage induced by 5-fluorouridine; further: nearly all actives have a fitted effect of over 55% in size
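Overnight (16 hr) co-exposure of 2,000 cells/well to 5-fluorouridine and compound at 37 °C preceded detection. Luciferase was quantified via ONE-Glo luminescence; loss of signal denotes inhibition.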
SMN2 splice enh = increases expression of the SMN2 splice variant. Potency, µM (series often up to 46.1 µM), actives largely listed as activators. AID 1458. HEK293 SMN2-luciferase splicing reporter, luminescence, 30-36 h. 210,000 tested, 2.8% active; further: nearly all actives have a fitted effect of over 55% in size
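HEK293 cells carry an SMN2 […]–luciferase reporter in which exon 7 inclusion puts luciferase in frame. Cells were plated 10-12 h before compound addition, then incubated 30-36 h at 37C. ONE-Glo luminescence was read; sodium butyrate at 4.5 mM final served as control.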
ELG1 genotoxic = inducers of genotoxicity in HEK293T ELG1-luciferase cells; HEK293T ELG1-luciferase reporter, luminescence, 16 h; Potency, µM (series often up to 46 µM), actives largely listed as activators; 330,000 tested, 1.3% active; AID 504466; further: nearly all actives have a fitted effect of over 60% in size
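HEK293T cells expressing luciferase-tagged ELG1 were exposed to compound or DMSO vehicle for 16 hr at 37 °C and 5% CO2. Luciferase activity was then measured with ONE-Glo after 30 min at room temperature.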
Of the large screens only hits and unclear results are named; the others gave an inactive call. Only some compounds are listed: those with a hit (about 9.3% of all), similar ones and a draw of the others. The call rests on the fitted dose curve; in most records, active means well fitted curve in the direction sought with a large enough effect; inconclusive means small, poorly fitted or top-dose-only effect, or another doubt; inactive means no such curve, though single readings can be large; an effect the other way counts as inactive or inconclusive.

CN1CCN(c2ccc(NC(=O)c3ccc4ccccc4c3)cc2)CC1	FLuc modulator 1.9µM, Rab9 promoter act 0.562µM, NPC1 promoter act 0.316µM, ELG1 DNA repair inconclusive, ELG1 genotoxic 1.83µM (no result: SMN2 splice enh)
Cc1ccc(NC(=O)c2cccc(S(=O)(=O)NCc3ccccc3)c2)nc1	ELG1 DNA repair inconclusive (no result: SMN2 splice enh)
Cc1cc(C)nc(N/N=C2/CCCC/C2=C\c2ccccc2)n1	ELG1 DNA repair 2.3µM
COc1ccc(C)cc1NC(=O)C(Sc1nnc(-c2cccs2)o1)c1ccccc1 (configuration not stated)	none
COC(=O)c1ccc(N2NC(=O)/C(=C/c3cc(OC)c(O)c(OC)c3)C2=O)cc1	FLuc modulator 8.49µM (no result: SMN2 splice enh)
Cn1ncc2c(NCc3cccc(C(F)(F)F)c3)c(C(=O)O)cnc21	none
CC(C)(C)c1ccc(SCCc2cccnc2)cc1	FLuc modulator 5.4µM, Rab9 promoter act 3.5µM, NPC1 promoter act 2µM, ELG1 DNA repair inconclusive, ELG1 genotoxic inconclusive (no result: SMN2 splice enh)
CCOc1ccc(-n2nc3cc(C)c(N)cc3n2)cc1	FLuc modulator 0.338µM, Rab9 promoter act 0.447µM, NPC1 promoter act 0.447µM, ELG1 DNA repair inconclusive, ELG1 genotoxic inconclusive (no result: SMN2 splice enh)
CCC1(c2ccc(F)cc2)NC(=O)N(CC(=O)Nc2cccc(S(=O)(=O)N3CCCCC3)c2)C1=O (configuration not stated)	none (no result: SMN2 splice enh)
O=C1COc2ccc(OCc3ccc(F)cc3)cc21	FLuc modulator 4.3µM, Rab9 promoter act 1.1µM, NPC1 promoter act 1.4µM, ELG1 DNA repair inconclusive, SMN2 splice enh 11µM, ELG1 genotoxic inconclusive
O=C(C1=C[C@H](C2CC2)C[C@H](OCc2ccc(CO)cc2)O1)N1CCN(Cc2ccc3c(c2)OCO3)CC1	ELG1 DNA repair 6.5µM (no result: SMN2 splice enh)
COc1cc2c(C#N)c(N3CCCCC3)nc(N)c2c(N)n1	FLuc modulator 4.8µM, ELG1 DNA repair inconclusive, ELG1 genotoxic inconclusive
Cc1ccccc1N=CC1=C(O)c2ccccc2C1=O	FLuc modulator 0.135µM, Rab9 promoter act 0.251µM, NPC1 promoter act inconclusive, ELG1 DNA repair inconclusive, SMN2 splice enh 8.91µM, ELG1 genotoxic inconclusive
COc1ccccc1-c1cc(-c2cc(Cl)ccc2O)n[nH]1	ELG1 DNA repair inconclusive
CCC(=O)Nc1ccc2oc(-c3ccccc3Br)nc2c1	FLuc modulator 3µM, Rab9 promoter act 2µM, NPC1 promoter act 1.8µM, ELG1 DNA repair inconclusive, SMN2 splice enh 10µM, ELG1 genotoxic inconclusive
Cc1ccc(C(=O)N/N=C\c2c(C)nn(-c3ccccc3)c2Cl)cn1	FLuc modulator 11µM, SMN2 splice enh inconclusive
CN(C(=O)c1ccc2c(c1)S(=O)(=O)N=C1CCCCCN12)c1ccccc1	none (no result: SMN2 splice enh)
COC(=O)c1ccc(C(=O)OC)c(N)c1	FLuc modulator inconclusive
Cc1ccc(C(=O)c2ccccc2C(=O)OCC(=O)Nc2ccc(SC(F)F)cc2)cc1	ELG1 DNA repair inconclusive
COc1ccccc1N/N=C(\C#N)C(=N)N1CCOCC1	SMN2 splice enh inconclusive
COc1cccc(NC(=O)c2cccc(N3C(=O)C4CCC(C)CC4C3=O)c2)c1 (configuration not stated)	none (no result: SMN2 splice enh)
CCN(CC)S(=O)(=O)c1ccc(N2CCOCC2)c(NC(=O)COc2ccccc2)c1	ELG1 DNA repair inconclusive
COc1ccccc1Nc1nc(-c2sc(NC(=O)c3ccccc3)nc2C)cs1	FLuc modulator 21µM
COc1ccccc1OCc1ccc(C(=O)Nc2ccccc2)cc1	Rab9 promoter act inconclusive, NPC1 promoter act inconclusive, ELG1 DNA repair inconclusive (no result: SMN2 splice enh)
CCOC(=O)CCC(=O)O[C@H]1C(O[C@@H]2C(C)[C@H](O[C@H]3C[C@@](C)(OC)C(O)C(C)O3)C(C)C(=O)OC(CC)[C@@](C)(O)C(O)[C@H](C)C(=O)C(C)C[C@]2(C)O)OC(C)CC1N(C)C (some centres not stated)	none (no result: FLuc modulator, Rab9 promoter act, NPC1 promoter act, ELG1 DNA repair, ELG1 genotoxic)
Cc1cc(C)cc(NC(=O)COC(=O)Cc2ccccc2F)c1	none (no result: FLuc modulator, SMN2 splice enh)
Cn1c(SCC(=O)NCCN2C(=O)CSC2=O)nnc1-c1ccccc1	none
COc1ccc(C2Nc3cccc4cccc(c34)N2)cc1Br	FLuc modulator inconclusive (no result: SMN2 splice enh)
N#C/C(=C\c1ccccc1)c1nc2ncccc2[nH]1	FLuc modulator 13µM
O=C(N/N=C/c1ccc(F)c(F)c1)c1cc2c(s1)-c1ccccc1CC2	none
COc1ccc(OC)c(C(C)NC(=O)c2ccco2)c1 (configuration not stated)	Rab9 promoter act inconclusive
Cc1cc(C(=O)CSc2nnc(-c3ccccc3)n2-c2ccccc2)c(C)n1-c1ncn[nH]1	ELG1 DNA repair inconclusive
COCC(C)n1c(SCc2cc(C(=O)OC)c(C)o2)nc2ccccc2c1=O (configuration not stated)	ELG1 DNA repair inconclusive (no result: SMN2 splice enh)
N#Cc1nc(-c2ccccc2)oc1NCc1ccco1	FLuc modulator inconclusive, ELG1 genotoxic inconclusive
CCN(CC(=O)NCc1ccc(F)cc1)Cc1cc(=O)n2ccsc2n1	none
CCOC(=O)c1cnc(-c2ccccc2)nc1N	FLuc modulator 9.5µM, Rab9 promoter act 2µM, NPC1 promoter act 2.8µM, ELG1 DNA repair inconclusive, SMN2 splice enh 7.1µM, ELG1 genotoxic 3.3µM
N#C/C(=N\Nc1ccc([N+](=O)[O-])cc1)C(N)=S	FLuc modulator 17µM, ELG1 DNA repair inconclusive (no result: SMN2 splice enh)
CCn1nnc2cc(C(=O)NCCc3ccccc3F)ccc21	FLuc modulator 1.1µM, Rab9 promoter act 0.4µM, NPC1 promoter act 0.32µM, ELG1 DNA repair inconclusive, ELG1 genotoxic inconclusive (no result: SMN2 splice enh)

Screening results from PubChem BioAssay.
